# Reference: PubChem BioAssay AID431 (Sanford-Burnham Center for Chemical Genomics, 2006)
# In all, about 63,000 compounds went through this assay and about 1,100 (1.7%) were called active. The list comes from a sample in which actives are over-represented; it also holds similar structures and randomly drawn compounds. Results with a measured potency or affinity are listed apart. Unmarked numbers belong to inactive results.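 How the source made its calls: active means compounds whose percent cytotoxicity in the single-dose primary screen, scaled between solvent and toxic-drug controls, exceeds 50; inactive means the rest.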
# Assay: cytotoxicity in KRAS-transformed pancreatic duct cells, primary screen, cell-based, fluorescence, HTS (AID 431);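 further: 0% = DMSO solvent wells and 100% = doxorubicin-treated wells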
# Settings: HPDE-C7K KRASV12 cells, Alamar Blue viability, 48 h; at 10 µM; stronger effect = higher value
row,SMILES,cytotoxicity
1,O=C(CSC1=NCCS1)Nc1ccnc2ccccc12,-15.4%
2,C=C(C)COc1ccc(-c2n[nH]c(C)c2Oc2ccccc2OC)c(O)c1,66.1% (active)
3,COc1ccc2cc(CN(Cc3ccco3)Cc3nnnn3C3CCCCC3)c(=O)[nH]c2c1,22.4%
4,O=C(Nc1ccc(F)c(F)c1)NC1CCCCC1,-0.5%
5,CSC1=NCCN1C(=O)Cc1ccc(Cl)cc1,3.5%
6,CCc1ccc2oc(-c3cc(N)ccc3O)nc2c1,7.1%
7,Cc1ccc(Cl)cc1N1CCN(C(=O)c2cn(C)c(=O)c3c2c2ccccc2n3C)CC1,110% (active)
8,O=C(c1ccc(F)cc1)N(Cc1ccccc1)C1CCS(=O)(=O)C1 (centres undefined),-7.8%
9,COc1ccc(Cl)cc1S(=O)(=O)n1nnc2ccccc21,4.4%
10,c1ccc(-c2nc3ccccc3nc2-c2ccccn2)nc1,13.9%
11,CCCCOc1ccc(C(=O)NC)cc1,-11.7%
12,CNC(=O)c1ccc(N(Cc2ccccc2C)S(C)(=O)=O)cc1,2.8%
13,COc1ccc(NC(=O)N2CCn3c2nc2ccccc23)cc1,-17.6%
14,CC1(C)CC(=O)C2=C(C1)NC(SCC(=O)Nc1ccccc1)=C(C#N)C21CCCCC1,-9.5%
15,Cc1ccc(S(=O)(=O)N(C)CCCC(=O)NCc2ccc3c(c2)OCO3)cc1,-7.5%
16,CCCC1COC(Cn2cncn2)(c2ccc(C)cc2)O1 (centres undefined),-8.6%
17,O=c1cc(-c2ccccc2)[nH]n1-c1nc2ccccc2s1,79% (active)
18,O=C(Cc1cccs1)Nc1ccc(C(=O)O)cc1,-2.8%
19,c1ccc(-n2c(-c3ccco3)nnc2N2CCOCC2)cc1,-4.7%
20,c1ccc(CN2CCN(c3ncnc4nc[nH]c34)CC2)cc1,-3.8%
21,CCOC(=O)CC(=O)CSc1nc(N)c(C#N)c(-c2ccc(Cl)cc2)c1C#N,68.4% (active)
22,CCc1ccc2[nH]c(=O)c(CN(Cc3ccc4c(c3)OCO4)Cc3nnnn3C3CCCC3)cc2c1,54.8% (active)

row,SMILES,cytotoxicity
1,CCOC(=O)Cc1nnc2c(Nc3ccccc3F)nc3nonc3n12,53.8% (active)
2,CC(/C=C/c1ccccc1)=N/O,-7.4%
3,CC1CCc2nc(NC(=O)c3ccco3)sc2C1 (centres undefined),-5.4%
4,COc1ccccc1NC(=O)C1=C(C)NC(SCC(=O)c2ccc(C)cc2)=C(C#N)C1c1ccco1 (centres undefined),38.3%
5,CCOc1ccc(S(=O)(=O)Nc2cccc(Cl)c2)cc1,65% (active)
6,Cc1cc(N2CCN(c3ccccc3)CC2)nc(-c2ccccc2)n1,-1.4%
7,COc1ccc(-c2nc3cc(NC(=O)c4ccc5c(c4)OCO5)ccc3o2)cc1,-6.9%
8,Clc1ccc2nc(NC3=NCN(CCN4CCOCC4)CN3)nc(-c3ccccc3)c2c1,8.5%
9,CCn1c(=N)c(C(=O)NCc2cccnc2)cc2c(=O)n3cccc(C)c3nc21,1.8%
10,Fc1ccc(-c2cc3nc(-c4ccccc4)cc(N4CCN(CCN5CCOCC5)CC4)n3n2)cc1,44.9%
11,COCC(C)NC(=O)CCS(=O)(=O)c1nc(-c2ccc(OC)cc2)cc(C(F)(F)F)n1 (centres undefined),52.3% (active)
12,CCOC(=O)CC(=O)Nc1nnc(C(C)C)s1,-20.6%
13,CCOc1ccccc1C(=O)N1CCN(c2cccc(Cl)c2)CC1,65.8% (active)
14,COc1ccccc1CN(CC(=O)NCc1ccco1)C(=O)CNS(=O)(=O)c1ccccc1,1.2%
15,COc1cc(C2CC(=O)c3cnc(N4CCN(Cc5ccccc5)CC4)nc3C2)cc(OC)c1OC (centres undefined),50.1% (active)
16,C/C(=C\C(=O)c1ccc(C)cc1)Nc1cccc(O)c1,-15.4%
17,CCOc1cc(C(=O)N(C)c2ccccc2)cc(OCC)c1OCC,4.9%
18,COC(=O)Cc1cc(=O)n(-c2ccccc2)[nH]1,-4.1%
19,O=C(Nc1ccc2oc(=O)ccc2c1)c1cccnc1,7.9%
20,COc1ccc(C2N(c3ccc(F)cc3)C(=O)C3CCCN32)cc1 (centres undefined),-2.8%
21,O=S(=O)(c1ccc2ccccc2c1)N1CCCCC1,5.8%
22,Cc1ccc(CNc2nc3c([nH]2)c(=O)n(C)c(=O)n3C)cc1,-19.3%

row,SMILES,cytotoxicity
1,CC(=O)NC(CC(C)C)C(=O)NC(=O)NCc1ccccc1 (centres undefined),15.8%
2,CC(C)CNS(=O)(=O)c1ccc(CCC(=O)N2CCN(Cc3ccccc3)CC2)cc1,-1.6%
3,COc1ccc(Cl)c(Cn2c(NCCCN(C)C)nc3c2c(=O)n(C)c(=O)n3C)c1,-1.8%
4,c1ccc(-c2nc(NCCCN3CCOCC3)c3ccccc3n2)cc1,5.9%
5,O=C(Nc1cnn(Cc2ccccc2)c1)c1cc2nc(-c3ccco3)cc(C(F)(F)F)n2n1,24.8%
6,COc1cc(Br)cc(CN2CCN(C=O)CC2)c1O,-2.1%
7,O=C(CCN1C(=O)COc2ccccc21)NCCN1CCN(c2ccccc2F)CC1,2%
8,CCOc1cc(C(=O)N2CCc3cc(OC)c(OC)cc3C2)ccc1OC(F)F,89.4% (active)
9,Cc1ccc(S(=O)(=O)N(C)Cc2nc(-c3ccc(Br)cc3)no2)cc1,-5%
10,Cc1cccc(NC(=O)c2cc3c(n(-c4ccccc4)c2=O)CCCC3=O)n1,20%
11,O=C(Nc1cccnc1)c1ccc(COc2ccccc2Br)o1,30.3%
12,O=C(N1CCOCC1)N1CCN(c2ccccn2)CC1,-19.2%
13,Nc1ccc(CCS(N)(=O)=O)cc1,12.4%
14,O=C(O)c1cccc(S(=O)(=O)Nc2ccc3oc(=O)sc3c2)c1,6.5%
15,COc1ccccc1NC(=O)N(Cc1ccco1)Cc1cc2cccc(C)c2[nH]c1=O,-5%
16,CCCc1c(C(=O)OCC)[nH]c2c1C(=O)CCC2,10%
17,C=CCn1c(N)c(C(=O)OCCC)c2nc3ccccc3nc21,7.1%
18,Cc1cc(NC(=O)CCCS(=O)(=O)c2nc(-c3cccs3)cc(C(F)(F)F)n2)no1,4.1%
19,CCCn1c(SCC(=O)NC(=O)NCc2ccco2)n[nH]c1=O,-2.3%
20,CCc1ccc(Cn2nnc(C(=O)Nc3cccc(C)c3)c2N)cc1,-0.7%
